Results on 39 compounds are retold here after PubChem BioAssay (NCI).

Where “and” joins values, the source holds several entries; their conditions need not be identical. Identical values can stand only once. About 83,000 compounds went through this panel and 20% of them were active in at least one assay; those are over-represented in the sample as a whole.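 Each cell line was grown in a 96-well plate and treated with one concentration of compound for 48 hours. Values below 10 were considered active.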 Calls of active or inactive are those of the source.

The first assay has as its system SR leukemia. Description: NCI-60 one-dose screen, 48 h (100 = growth as untreated, 0 = no growth, -100 = all killed). As to conditions: 10 µM unless noted.
As to `Cc1ccc(S(=O)(=O)NCCCNc2nccc(-c3[nH]c(-c4ccccc4)nc3-c3ccc(F)c(O)c3)n2)cc1`, the growth was 33.8% (inactive).

In the case of `COc1cc(-c2nc(-c3ccccc3)[nH]c2-c2ccnc(NCCCNS(=O)(=O)c3ccc(C(F)(F)F)cc3)n2)ccc1Cl`, the growth was 9.32% (active) and 35.8% (inactive).

For the compound `C#C[C@]1(O)CC[C@H]2[C@@H]3CC=C4c5sc(Nc6ncccc6C)nc5CC[C@]4(C)[C@H]3CC[C@@]21C`, the growth is -3.26% (active).

Consider `CCOC(=O)c1c(NC(=O)c2cccc(C(F)(F)F)c2)sc2c3c(ccc12)OCN(C)C3`, for which the growth is -41.7% (active).

For the compound `COc1ccc(/C=N/NC(=O)CSc2nc(-c3cnccn3)cc(-c3cccs3)c2C#N)cc1`, the growth is 65.3% (inactive).

On to `CCCCCCN1C=C/C(=C\C(=O)n2ccc3ccccc32)c2ccccc21`, for which the growth was 54.3% (inactive).

Turning to `Cc1ccc(C(=O)CSc2nc3ccccc3c(=O)n2C)cc1`, the growth is 81.5% (inactive).

With `O=C(CCCCCCNC(=O)C(O)(O)C(F)(F)F)Nc1ccc(-c2ccccc2)cc1`, the growth was 2.65% (active).

Take `COc1ccc(C2CC(c3cccc(OCCCCOc4cccc(C5=NN(C(C)=O)C(c6ccc(OC)cc6)C5)c4)c3)=NN2C(C)=O)cc1` (stereo not drawn): the growth is 39.3% (inactive).

As to `Cn1cc(-c2nc(N)nnc2-c2c[nH]c3ccc(Br)cc23)c2cc(F)ccc21`, the growth was 50% (inactive).

With `Oc1[nH]c2ccc(Cl)cc2c1N=Nc1nc(N=Nc2c(O)[nH]c3ccc(Cl)cc23)nc(N2CCCCC2)n1`, the growth is 24.5% (inactive).

As to `CC(=O)Nc1cc(N2CCOCC2)c2nc(NC(=O)c3[nH]c(C)c(Cl)c3Cl)sc2c1`, the growth was 28.6% (inactive).

Take `C#CCN(C)CCCOc1ccc(NCc2ccc(/C=C/C(=O)NO)cc2)cc1Cl`: the growth is 9.72% (active).

Consider `COC(=O)c1ccc(NC2=C(Cl)C(=O)c3nc(C)ccc3C2=O)cc1`, for which the growth was 22.3% (inactive).

Turning to `Cc1ccc2c(n1)C(=O)C(Cl)=C(Nc1cc(C(F)(F)F)cc(C(F)(F)F)c1)C2=O`, the growth is 7.46% (active).

Regarding `COC(=O)c1cccc(NC2=C(Cl)C(=O)c3nc(C)ccc3C2=O)c1`, the growth is 18.7% (inactive).

On to `COc1cc(C(C)=C(c2ccc(OCCN(C)C)cc2)c2ccc(OCCN(C)C)cc2)ccc1F`, for which the growth was 99.2% (inactive).

`N#Cc1c(-c2cccs2)cc(-c2cnccn2)nc1SCC(=O)N/N=C/c1ccncc1`: the growth is 93.6% (inactive).

In the case of `C#Cc1cc(OC)c(C(=O)Nc2ccc(F)cc2C(=O)Nc2cccc(S(=O)(=O)C(F)(F)F)c2)cn1`, the growth is -42.7% (active).

Regarding `NC1=NC2(CCCC2)N(c2ccc(S(=O)(=O)Nc3nccs3)cc2)C(N)=N1`, the growth is 98.2% (inactive).

Regarding `Cn1cc(-c2nnc(N)nc2-c2c[nH]c3ccc(F)cc23)c2cc(Br)ccc21`, the growth was 4.93% (active).

Regarding `CCCN1C=C/C(=C\C(=O)n2ccc3ccccc32)c2ccccc21`, the growth was 55.9% (inactive).

On to `Cc1ccc2c(n1)C(=O)C(Cl)=C(Nc1ccc(C(C)C)cc1)C2=O`, for which the growth is 3.93% (active).

Take `COc1ccc2c(c1)C=CC1(O2)Oc2ccc(OC)cc2C=C1C` (stereo not drawn): the growth is 11.3% (inactive).

For the compound `NCCNC(=O)c1cccc(COc2ccccc2NC(=O)c2cc(Cl)c(Cl)[nH]2)c1`, the growth was 8.2% (active).

For the compound `Cc1cc(C)cc(NC2=C(Cl)C(=O)c3nc(C)ccc3C2=O)c1`, the growth was 41% (inactive).

For `Cc1nc(/N=C(N)/N=C(\N)c2cccc(Br)c2)sc1C`, the growth was 35.6% (inactive).

As for `Fc1ccc2nc(-c3cnn4cccnc34)sc2c1`, the growth is 78% (inactive).

For the compound `COc1ccc(C(=O)c2c(N)c(C#N)cn2-c2ccc(Cl)cc2Cl)cc1`, the growth was 92.1% (inactive).

For `COc1ccc(C2CC(c3cccc(OCCCCOc4cccc(C5=NOC(c6ccc(OC)cc6)C5)c4)c3)=NO2)cc1` (stereo not drawn), the growth was 29.9% (inactive).

For `CCN(CC)CCOc1ccc(C(=C(C)c2ccc(OC)cc2)c2ccc(OCCN(CC)CC)cc2)cc1`, the growth was -37.3% (active).

As for `CN1CCN(c2ccc(Nc3nc(NCCCNS(=O)(=O)c4ccccc4)c4sccc4n3)cc2)CC1`, the growth was 2.4% (active).

`CC1=C(C)C(=O)C(Nc2cccc(C(=O)OC(C)(C)C)c2)=C(Cl)C1=O`: the growth is 16.3% (inactive).

Consider `O=C(/C=C/c1cccc(F)c1)c1cccc(OCCCOc2cccc(C(=O)/C=C/c3cccc(F)c3)c2)c1`, for which the growth is 6.17% (active).

For the compound `CC(Nc1ncnc2ccc(-c3cnc4cnccn34)cc12)c1ccccc1` (stereo not drawn), the growth was 38.9% (inactive).

Take `CC1CC(=O)C2=C(C1)Nc1ccc(Br)cc1CC2c1c[nH]c2ccc(Br)cc12` (stereo not drawn): the growth is 29.7% (inactive).

Turning to `C[C@@H]1OCC2(CCN(c3cnc(C(=O)Nc4cc(F)cc5cccnc45)cn3)CC2)[C@@H]1N`, the growth is 2.82% (active).

For the compound `C#CCOc1ccccc1C(OC(=O)c1ccccc1)C(=O)NC(C)(C)C(C)(C)C` (stereo not drawn), the growth was 64.7% (inactive).

Turning to `O=C(CSc1nnc(-c2cccs2)n1-c1ccccc1)Nc1ccccc1F`, the growth is 25.3% (inactive).

The next assay relates to RPMI-8226 leukemia. The assay is described as above. Conditions: 10 µM unless noted.
`Cc1ccc(S(=O)(=O)NCCCNc2nccc(-c3[nH]c(-c4ccccc4)nc3-c3ccc(F)c(O)c3)n2)cc1`: the growth is 53.7% (inactive).

In the case of `COc1cc(-c2nc(-c3ccccc3)[nH]c2-c2ccnc(NCCCNS(=O)(=O)c3ccc(C(F)(F)F)cc3)n2)ccc1Cl`, the growth is 12.5% (inactive) and 31.6% (inactive).

`C#C[C@]1(O)CC[C@H]2[C@@H]3CC=C4c5sc(Nc6ncccc6C)nc5CC[C@]4(C)[C@H]3CC[C@@]21C`: the growth was -36.2% (active).

Turning to `CCOC(=O)c1c(NC(=O)c2cccc(C(F)(F)F)c2)sc2c3c(ccc12)OCN(C)C3`, the growth was -47.6% (active).

On to `COc1ccc(/C=N/NC(=O)CSc2nc(-c3cnccn3)cc(-c3cccs3)c2C#N)cc1`, for which the growth was 48.3% (inactive).

`CCCCCCN1C=C/C(=C\C(=O)n2ccc3ccccc32)c2ccccc21`: the growth is 12.7% (inactive).

Take `Cc1ccc(C(=O)CSc2nc3ccccc3c(=O)n2C)cc1`: the growth was 63.8% (inactive).

`O=C(CCCCCCNC(=O)C(O)(O)C(F)(F)F)Nc1ccc(-c2ccccc2)cc1`: the growth was 15.1% (inactive).

With `COc1ccc(C2CC(c3cccc(OCCCCOc4cccc(C5=NN(C(C)=O)C(c6ccc(OC)cc6)C5)c4)c3)=NN2C(C)=O)cc1` (stereo not drawn), the growth was 33.8% (inactive).

For `Cn1cc(-c2nc(N)nnc2-c2c[nH]c3ccc(Br)cc23)c2cc(F)ccc21`, the growth was 80.2% (inactive).

Take `Oc1[nH]c2ccc(Cl)cc2c1N=Nc1nc(N=Nc2c(O)[nH]c3ccc(Cl)cc23)nc(N2CCCCC2)n1`: the growth was 57% (inactive).

For `CC(=O)Nc1cc(N2CCOCC2)c2nc(NC(=O)c3[nH]c(C)c(Cl)c3Cl)sc2c1`, the growth is 55% (inactive).

Turning to `C#CCN(C)CCCOc1ccc(NCc2ccc(/C=C/C(=O)NO)cc2)cc1Cl`, the growth was 8.55% (active).

Consider `COC(=O)c1ccc(NC2=C(Cl)C(=O)c3nc(C)ccc3C2=O)cc1`, for which the growth was 36.9% (inactive).

As to `Cc1ccc2c(n1)C(=O)C(Cl)=C(Nc1cc(C(F)(F)F)cc(C(F)(F)F)c1)C2=O`, the growth is 6.65% (active).

In the case of `COC(=O)c1cccc(NC2=C(Cl)C(=O)c3nc(C)ccc3C2=O)c1`, the growth is 3.31% (active).

With `COc1cc(C(C)=C(c2ccc(OCCN(C)C)cc2)c2ccc(OCCN(C)C)cc2)ccc1F`, the growth was 107% (inactive).

For `N#Cc1c(-c2cccs2)cc(-c2cnccn2)nc1SCC(=O)N/N=C/c1ccncc1`, the growth was 103% (inactive).

With `C#Cc1cc(OC)c(C(=O)Nc2ccc(F)cc2C(=O)Nc2cccc(S(=O)(=O)C(F)(F)F)c2)cn1`, the growth was -44.1% (active).

Consider `NC1=NC2(CCCC2)N(c2ccc(S(=O)(=O)Nc3nccs3)cc2)C(N)=N1`, for which the growth is 94.1% (inactive).

As to `Cn1cc(-c2nnc(N)nc2-c2c[nH]c3ccc(F)cc23)c2cc(Br)ccc21`, the growth is 5.9% (active).

`CCCN1C=C/C(=C\C(=O)n2ccc3ccccc32)c2ccccc21`: the growth is 69.3% (inactive).

For `Cc1ccc2c(n1)C(=O)C(Cl)=C(Nc1ccc(C(C)C)cc1)C2=O`, the growth is -21.7% (active).

Consider `COc1ccc2c(c1)C=CC1(O2)Oc2ccc(OC)cc2C=C1C` (stereo not drawn), for which the growth is 19% (inactive).

Regarding `NCCNC(=O)c1cccc(COc2ccccc2NC(=O)c2cc(Cl)c(Cl)[nH]2)c1`, the growth was 101% (inactive).

With `Cc1cc(C)cc(NC2=C(Cl)C(=O)c3nc(C)ccc3C2=O)c1`, the growth is -15.1% (active).

On to `Cc1nc(/N=C(N)/N=C(\N)c2cccc(Br)c2)sc1C`, for which the growth is 55.1% (inactive).

As for `Fc1ccc2nc(-c3cnn4cccnc34)sc2c1`, the growth was 87.6% (inactive).

Consider `COc1ccc(C(=O)c2c(N)c(C#N)cn2-c2ccc(Cl)cc2Cl)cc1`, for which the growth is 101% (inactive).

Regarding `COc1ccc(C2CC(c3cccc(OCCCCOc4cccc(C5=NOC(c6ccc(OC)cc6)C5)c4)c3)=NO2)cc1` (stereo not drawn), the growth is -21.9% (active).

As for `CCN(CC)CCOc1ccc(C(=C(C)c2ccc(OC)cc2)c2ccc(OCCN(CC)CC)cc2)cc1`, the growth was -43.7% (active).

As for `CN1CCN(c2ccc(Nc3nc(NCCCNS(=O)(=O)c4ccccc4)c4sccc4n3)cc2)CC1`, the growth is 14.6% (inactive).

With `CC1=C(C)C(=O)C(Nc2cccc(C(=O)OC(C)(C)C)c2)=C(Cl)C1=O`, the growth was 10.3% (inactive).

On to `O=C(/C=C/c1cccc(F)c1)c1cccc(OCCCOc2cccc(C(=O)/C=C/c3cccc(F)c3)c2)c1`, for which the growth was -15.7% (active).

As for `CC(Nc1ncnc2ccc(-c3cnc4cnccn34)cc12)c1ccccc1` (stereo not drawn), the growth is 46.6% (inactive).

Turning to `CC1CC(=O)C2=C(C1)Nc1ccc(Br)cc1CC2c1c[nH]c2ccc(Br)cc12` (stereo not drawn), the growth is 42.8% (inactive).

As for `C[C@@H]1OCC2(CCN(c3cnc(C(=O)Nc4cc(F)cc5cccnc45)cn3)CC2)[C@@H]1N`, the growth is 55.5% (inactive).

`C#CCOc1ccccc1C(OC(=O)c1ccccc1)C(=O)NC(C)(C)C(C)(C)C` (stereo not drawn): the growth was 74% (inactive).

Regarding `O=C(CSc1nnc(-c2cccs2)n1-c1ccccc1)Nc1ccccc1F`, the growth was 88.7% (inactive).
